Source: PubChem BioAssay
A selection: hits, their analogues and other compounds. The true share with any hit is near 5.1%.
TSHR agonist: TSH receptor (human) agonism. P16473. HEK293-CNG-TSHR cells (CNG channel as cAMP sensor), membrane potential dye, cAMP. Potency, µM (highest dose often 57.1 µM), usual class: activators. 73,000 tested, 0.48% active; active means well fitted activation curve with a large enough effect in the main read-out, with a control signal flat, not every such curve was filed as active; inconclusive means small, poorly fitted or top-dose-only effect, or a change in a side signal; inactive means no such curve, though single readings can be large or run the other way; reference of the percent scale not stated here;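 further: the control signal comes from parental cells without the receptor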
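HEK 293 cells stably expressing TSHR and a cAMP-gated CNG channel; parental CNG-only cells as counterscreen. Cells preloaded 60 min with membrane potential dye plus 100 uM RO 20-1724, then compound 30 min; fluorescence read at 590 nm.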
HEK293 cAMP cs: parental HEK293 cAMP activation (counter-screen); parental HEK293 CNG cAMP sensor, membrane potential fluorescence; Potency, µM (doses to about 57.1 µM), most hits filed as activators; 73,000 tested, 2.5% active; AID 938; further: nearly all actives have a fitted effect of over 55% in size
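Parental HEK 293 cells stably expressing a cAMP-gated CNG channel were loaded with membrane potential dye containing 100 uM RO 20-1724 for 60 min. Compound added for 30 min; depolarization read as fluorescence intensity at 590 nm.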
DNA Pol III inh: blocks replication by bacterial DNA polymerase III holoenzyme | reconstituted DNA polymerase III holoenzyme replication, biochemical | Potency, µM (series often up to 57.1 µM) | 71,000 tested, 0.25% active
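Reconstituted *E. coli* holoenzyme (0.35 nM Pol III, 1 nM beta, 154 nM SSB, 2 nM primase) was preincubated with compound for 15 min at RT. Synthesis on 1.4 nM ssM13Gori ran 35 min, then was stopped with PicoGreen/EDTA and read as dsDNA fluorescence.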
Hsp90 Hop PPI: changes Hsp90-Hop TPR2A binding signal, up or down; AlphaScreen TPR2A-His6 binding biotin-Hsp90 C-terminal peptide; Potency, µM (doses to about 57 µM); 71,000 tested, 0.44% active; active means well fitted curve in either direction with a large enough effect; inconclusive means small, poorly fitted or top-dose-only effect, or another doubt
Tau filament bind: binds recombinant human tau filaments; Potency, µM (top dose mostly 57.1 µM); 71,000 tested, 2% active; AID 596; recombinant tau filaments, thioflavin S fluorescence, 15 h; filaments grown with octadecylsulfate alongside compound; P10636;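 further: actives lower thioflavin S fluorescence by blocking filaments or displacing dye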
Target sequence (P10636 whole entry, looked up): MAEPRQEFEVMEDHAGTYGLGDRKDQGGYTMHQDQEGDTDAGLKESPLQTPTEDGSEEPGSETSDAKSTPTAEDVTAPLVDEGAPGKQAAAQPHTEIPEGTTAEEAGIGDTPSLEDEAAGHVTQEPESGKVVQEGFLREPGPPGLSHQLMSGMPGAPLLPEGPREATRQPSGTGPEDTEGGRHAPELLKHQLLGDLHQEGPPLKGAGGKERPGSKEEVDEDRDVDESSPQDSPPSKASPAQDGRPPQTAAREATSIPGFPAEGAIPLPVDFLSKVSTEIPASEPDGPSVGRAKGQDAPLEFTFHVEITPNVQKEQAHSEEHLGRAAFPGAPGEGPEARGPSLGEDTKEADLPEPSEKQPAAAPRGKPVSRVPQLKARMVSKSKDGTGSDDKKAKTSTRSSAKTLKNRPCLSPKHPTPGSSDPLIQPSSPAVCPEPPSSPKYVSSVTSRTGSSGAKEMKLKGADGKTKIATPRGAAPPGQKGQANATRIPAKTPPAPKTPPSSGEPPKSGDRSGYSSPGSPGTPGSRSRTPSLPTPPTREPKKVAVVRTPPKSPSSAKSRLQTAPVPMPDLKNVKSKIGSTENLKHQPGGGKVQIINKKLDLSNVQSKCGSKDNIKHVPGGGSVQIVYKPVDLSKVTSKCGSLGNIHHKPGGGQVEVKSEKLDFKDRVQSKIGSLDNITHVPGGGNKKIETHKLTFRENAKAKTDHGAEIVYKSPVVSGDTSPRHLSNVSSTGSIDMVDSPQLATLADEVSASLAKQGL
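ThS-based fibril read: tau 1 uM final, inducer ODS 30 uM final, 37 C for 15 h, ex 450/em 510 nm.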
Hits are given with their value; . = inactive; ? = inconclusive; / = not tested or not shown; ! = not confirmed by another sample; [ ] = another dose, or the depositor's remark. Unless noted, the call rests on the fitted dose curve; in most records, active means well fitted curve in the direction sought with a large enough effect; inconclusive means small, poorly fitted or top-dose-only effect, or another doubt; inactive means no such curve, though single readings can be large; an effect the other way counts as inactive or inconclusive.

SMILES	TSHR agonist	HEK293 cAMP cs	DNA Pol III inh	Hsp90 Hop PPI	Tau filament bind
CCC1Oc2ccc(C)cc2N(CC(=O)NCCC2=CCCCC2)C1=O (stereo not drawn)	?	6.3µM	.	.	.
Clc1ccc(Cn2nnc(-c3ccc(CN4CCOCC4)cc3)n2)cc1	?	32µM	.	.	.
CCOc1ccc2nc3cc(N=Nc4ccc(N)nc4N)ccc3c(N)c2c1	.[11.4 µM]	.[11.4 µM]	3.2µM	.[11 µM]	.[11.4 µM]
NC(=O)c1nsc(C(=O)N(CCc2ccccc2)C(C(=O)NC2CCCC2)c2ccco2)c1N (stereo not drawn)	?	6.31µM	.	.	.
COc1cccc(-c2cc(C(=O)N3CCCc4ccccc43)no2)c1	?	16µM	.	.	.
O=c1[nH]c2cc3c(cc2cc1CN(Cc1cccs1)Cc1nnnn1Cc1ccco1)OCCO3	.[11.4 µM]	.	.	.	.
C=CC1=C[C@@H](O)C2OC2C12OCCCO2 (stereo partly drawn)	.[11.4 µM]	.[11.4 µM]	/	/	/
O=C(NC1CCCCC1)N(Cc1ccccc1)Cc1ccco1	?	15.8µM	.	.	.
COC(=O)c1nn(-c2c(C)n(C)n(-c3ccccc3)c2=O)cc1O	.	.	.	.	.
COc1ccc(NC2c3ccccc3C(=O)N2Cc2ccco2)cc1OC (stereo not drawn)	.	.	.	.	.
Cc1cc(Nc2ccc(F)cc2F)n2ncnc2n1	.	.	.	.	.
COC(=O)c1nnn(-c2nonc2N)c1CSc1ccccn1	?	32µM	.	?	.
c1csc(-c2nc3ccccc3[nH]2)c1	.	.	.	.	.
COc1ccc(OC)c(C2=Nn3c(nnc3-c3cccc(OC(C)C)c3)SC2)c1	?	25µM	.	.	.
CCc1nnc(NC(=O)CSc2nnc(-c3ccoc3C)n2-c2ccc(C)cc2)s1	16µM	.	.	.	.
CC(C)(C)NC[C@H](O)COc1cccc2c1C[C@@H](O)[C@@H](O)C2	?	?	.	.	.
Cc1ccc(Nc2ncnc3nc[nH]c23)cc1Cl	?	25µM	.	.	.
CCOC(=O)c1cnc2c(C(F)(F)F)cccc2c1N1CCOCC1	.	.	.	.	16µM
O=C(NC1CCCC1)c1cc(-c2cccs2)on1	.	.	.	.	.
COc1ccc2nc3c(cc2c1)c(NC(=O)c1cccs1)nn3CC(C)C	/	.	.	25µM	.
O=C(O)C(NS(=O)(=O)c1cccc2cccnc12)c1ccccc1 (stereo not drawn)	.	.	.	.	.
Cc1nn(C)c(C)c1S(=O)(=O)N1CCCC(C(=O)NC2CCCCCC2)C1 (stereo not drawn)	?	?	.	.[2.3 µM]	.
O=C(NCc1cccc(C(F)(F)F)c1)C1CCCN(c2ncccn2)C1 (stereo not drawn)	.	.	.	.	.
NCCC[C@@H](CC(=O)N[C@@H]1CCCC[C@H]1C(=O)N[C@H](CC(=O)N[C@@H](CCC(=O)O)CC(=O)O)Cc1ccccc1)NC(=O)C[C@H](Cc1c[nH]c2ccccc12)NC(=O)[C@@H]1CNCC[C@H]1N	.	.	.	.	.
O=C1C=C(NCc2ccco2)C2(CCCCC2)O1	?	?	.	.	.
SMILES	TSHR agonist	HEK293 cAMP cs	DNA Pol III inh	Hsp90 Hop PPI	Tau filament bind
O=c1c(-c2ccccc2)nc2cncnc2n1Cc1ccccc1Cl	.	.	.	.	?
CCOC(=O)OCC1OC(c2ccccc2)C=CC1OC(=O)OCC (stereo not drawn)	.[11.4 µM]	.[11.4 µM]	/	/	/
C[C@@H](C(=O)NCC1CC1)[C@H]1C[C@]1(C)[C@H](NC(=O)OCc1ccccc1)c1ccccc1	?	10µM	.	.	.
Cc1noc(C)c1-c1nc(N2CCN(C)CC2)c2ccccc2n1	?	?	.	.	.
COCCn1c(=O)c(-c2cccc(C#N)c2)nc2cnc(OCc3ccccc3)nc21	.	.	.	.	25.1µM
CCC(C)(C)n1nnnc1C(c1ccc(O)c(OC)c1)N1CCN(c2nc3ccccc3s2)CC1 (stereo not drawn)	?	?	.	.	.
CCn1c(C)nc2cc(S(=O)(=O)N3CCCCC3)ccc21	.	.	.	.	.
CCCCOCCOCCSC#N	.	.	.	.	.
COc1ccc(OC)c(NC2c3ccccc3C(=O)N2Cc2ccc3c(c2)OCO3)c1 (stereo not drawn)	.	.	.	.[2.3 µM]	20µM
Cc1cc(C)c2nc(N3CCN(C)CC3)c(C#N)cc2c1	?	12.6µM	.	.	.
CC(=O)Nc1ccccc1C=C1c2ccccc2-c2ccccc21	.[11.4 µM]	.[11.4 µM]	.[11.4 µM]	.[11 µM]	.[11.4 µM]
Cc1csc2nc(CSc3nc4ccccc4o3)c(Br)n12	?	25µM	.	.	.
Cc1ccc(C)n1-n1c(C)nc2sc(-c3ccccc3)cc2c1=O	?	3.2µM	.[11.4 µM]	.[11 µM]	.[11.4 µM]
CCN(CC)CCN1C(=O)c2oc3ccccc3c(=O)c2C1c1ccccc1 (stereo not drawn)	.	.	.	.	.
NNc1nncc2ccccc12	.	.	.	12.6µM!	.
CC1(CC(=O)O)O[C@H]2CCCCC[C@H]2O1 (stereo partly drawn) (tested in a mixture with another compound)	.[11.4 µM]	.[11.4 µM]	.[11.4 µM]	.[11 µM]	.[11.4 µM]
CCC(C)(C)n1nnnc1CN(Cc1cccs1)Cc1cc2cc(OC)ccc2[nH]c1=O	?	16µM	.	.	.
COCCn1c(=O)c(C)nc2cnc(Oc3ccc(OC)cc3)nc21	?	32µM	.	.	.
NNC(=O)[C@@H](O)[C@H](O)[C@H](O)CO	.[11.4 µM]	.[11.4 µM]	.[11.4 µM]	.[11 µM]	.[11.4 µM]
FC(F)C(F)(F)C(F)(F)C(F)(F)c1cc(-c2ccccc2)n[nH]1	.	.	.	.	10µM
CCCC(c1nnnn1Cc1ccccc1)N1CCN(c2ccccc2OC)CC1 (stereo not drawn)	?	10µM	.	.	.
COc1ccccc1CN(C(=O)c1ccco1)C(C(=O)NC1CCCC1)c1ccncc1 (stereo not drawn)	?	?	.	.	.
COC(=O)[C@H]1C[C@@H]1[C@H](NC(=O)OCc1ccccc1)c1ccccc1	/	.	.	.	.
CCOC(=O)c1cnc2c(C)c(Cl)ccc2c1N1CCOCC1	.	.	.	.[2.3 µM]	.
CCOC(=O)c1c(C)c(C(=O)NCCOC)c(C)n1CC	.[11.4 µM]	.	.	.	.
